# Pf apPOL inh – Pf-apPOL inhibitors, biochemical, fluorescence | Recombinant Pf-apPOL, molecular beacon fluorescence, 1.5 h | inhibition, % at 10 µM | hit rate 0.25% among 210,000 | Plasmodium falciparum apicoplast DNA polymerase (apPOL)
# mHTT-CaM PPI inh – mutant huntingtin-calmodulin interaction inhibitors – biochemical, AlphaScreen, primary screen | P42858 | AlphaScreen His-mHTT/GST-CaM binding, luminescence | inhibition, % at 15 µM | hit rate 3.6% among 190,000
# Target sequence (P42858 whole entry, looked up, change not shown): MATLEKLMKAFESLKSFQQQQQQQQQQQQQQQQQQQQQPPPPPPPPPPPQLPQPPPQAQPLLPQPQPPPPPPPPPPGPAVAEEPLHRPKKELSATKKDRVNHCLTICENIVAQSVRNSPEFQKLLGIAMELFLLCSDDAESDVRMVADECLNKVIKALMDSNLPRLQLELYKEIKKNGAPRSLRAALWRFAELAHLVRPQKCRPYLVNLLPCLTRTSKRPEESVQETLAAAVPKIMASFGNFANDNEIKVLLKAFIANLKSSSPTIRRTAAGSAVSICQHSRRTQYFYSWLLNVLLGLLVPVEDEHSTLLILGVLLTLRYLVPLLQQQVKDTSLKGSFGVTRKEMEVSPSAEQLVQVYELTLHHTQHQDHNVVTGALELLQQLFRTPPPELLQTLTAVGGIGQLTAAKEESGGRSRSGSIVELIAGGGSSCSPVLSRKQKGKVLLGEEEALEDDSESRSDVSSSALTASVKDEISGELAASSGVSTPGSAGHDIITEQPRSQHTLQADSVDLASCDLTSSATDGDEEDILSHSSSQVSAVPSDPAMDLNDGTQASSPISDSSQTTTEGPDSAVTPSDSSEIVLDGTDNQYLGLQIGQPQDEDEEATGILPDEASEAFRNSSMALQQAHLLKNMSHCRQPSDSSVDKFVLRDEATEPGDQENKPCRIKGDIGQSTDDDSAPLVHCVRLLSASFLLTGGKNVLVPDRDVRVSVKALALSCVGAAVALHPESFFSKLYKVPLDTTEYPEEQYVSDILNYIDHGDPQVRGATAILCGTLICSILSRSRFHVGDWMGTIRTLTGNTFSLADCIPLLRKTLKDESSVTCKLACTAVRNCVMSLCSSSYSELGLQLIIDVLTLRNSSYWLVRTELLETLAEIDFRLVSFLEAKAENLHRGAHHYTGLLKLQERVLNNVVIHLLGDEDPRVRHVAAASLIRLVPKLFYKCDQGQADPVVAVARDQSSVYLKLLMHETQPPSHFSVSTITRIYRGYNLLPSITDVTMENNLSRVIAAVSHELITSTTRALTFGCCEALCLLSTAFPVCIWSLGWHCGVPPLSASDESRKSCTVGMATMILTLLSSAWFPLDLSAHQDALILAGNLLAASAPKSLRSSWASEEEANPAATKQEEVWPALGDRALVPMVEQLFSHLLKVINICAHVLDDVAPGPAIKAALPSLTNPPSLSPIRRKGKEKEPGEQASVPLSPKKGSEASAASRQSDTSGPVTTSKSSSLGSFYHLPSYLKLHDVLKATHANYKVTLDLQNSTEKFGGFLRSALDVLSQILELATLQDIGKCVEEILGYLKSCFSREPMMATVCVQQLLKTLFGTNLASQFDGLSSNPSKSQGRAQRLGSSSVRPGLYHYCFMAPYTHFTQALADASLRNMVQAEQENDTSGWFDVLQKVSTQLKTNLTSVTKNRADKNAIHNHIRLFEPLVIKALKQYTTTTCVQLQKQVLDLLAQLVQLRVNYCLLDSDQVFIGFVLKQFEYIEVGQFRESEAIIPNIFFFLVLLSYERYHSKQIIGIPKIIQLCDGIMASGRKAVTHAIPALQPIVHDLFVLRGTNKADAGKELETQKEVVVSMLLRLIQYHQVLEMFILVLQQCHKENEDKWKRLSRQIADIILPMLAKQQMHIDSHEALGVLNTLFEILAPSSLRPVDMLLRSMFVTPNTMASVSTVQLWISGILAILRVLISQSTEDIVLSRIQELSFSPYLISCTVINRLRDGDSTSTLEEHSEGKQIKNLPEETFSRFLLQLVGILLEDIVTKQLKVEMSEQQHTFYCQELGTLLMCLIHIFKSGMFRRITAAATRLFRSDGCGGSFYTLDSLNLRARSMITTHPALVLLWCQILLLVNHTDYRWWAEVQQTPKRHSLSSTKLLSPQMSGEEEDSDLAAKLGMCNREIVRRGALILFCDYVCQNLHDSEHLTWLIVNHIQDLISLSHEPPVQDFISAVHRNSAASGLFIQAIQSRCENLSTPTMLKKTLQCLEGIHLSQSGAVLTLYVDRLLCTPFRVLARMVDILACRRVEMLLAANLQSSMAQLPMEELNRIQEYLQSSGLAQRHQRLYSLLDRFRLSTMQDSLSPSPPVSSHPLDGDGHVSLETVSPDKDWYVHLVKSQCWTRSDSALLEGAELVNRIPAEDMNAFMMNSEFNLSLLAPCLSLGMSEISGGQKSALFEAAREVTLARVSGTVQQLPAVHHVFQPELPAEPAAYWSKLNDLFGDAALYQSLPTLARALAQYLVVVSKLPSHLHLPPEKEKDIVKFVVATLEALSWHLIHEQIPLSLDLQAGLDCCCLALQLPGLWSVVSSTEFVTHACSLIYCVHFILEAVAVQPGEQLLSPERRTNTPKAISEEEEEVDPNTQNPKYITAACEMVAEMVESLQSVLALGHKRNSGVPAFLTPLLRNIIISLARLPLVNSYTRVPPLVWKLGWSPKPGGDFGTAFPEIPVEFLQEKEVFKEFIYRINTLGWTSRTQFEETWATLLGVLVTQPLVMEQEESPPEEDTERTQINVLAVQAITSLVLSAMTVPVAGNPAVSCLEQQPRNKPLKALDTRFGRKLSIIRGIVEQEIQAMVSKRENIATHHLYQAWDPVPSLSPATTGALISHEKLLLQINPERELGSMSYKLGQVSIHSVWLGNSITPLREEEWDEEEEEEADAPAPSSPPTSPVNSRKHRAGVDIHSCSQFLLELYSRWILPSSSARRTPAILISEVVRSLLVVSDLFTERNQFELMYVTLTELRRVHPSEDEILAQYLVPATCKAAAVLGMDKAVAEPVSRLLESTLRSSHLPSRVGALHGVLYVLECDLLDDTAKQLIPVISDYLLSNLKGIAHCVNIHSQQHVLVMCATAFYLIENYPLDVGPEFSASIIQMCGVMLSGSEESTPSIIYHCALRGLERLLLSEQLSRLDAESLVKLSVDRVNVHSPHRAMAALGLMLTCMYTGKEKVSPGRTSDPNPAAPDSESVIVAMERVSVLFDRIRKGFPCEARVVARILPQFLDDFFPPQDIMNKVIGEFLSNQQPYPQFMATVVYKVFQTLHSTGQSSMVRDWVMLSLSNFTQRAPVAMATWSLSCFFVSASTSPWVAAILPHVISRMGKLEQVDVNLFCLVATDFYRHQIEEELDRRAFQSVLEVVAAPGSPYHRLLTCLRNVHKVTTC
# A number is an active result; n = inactive; x = no result shown; ! = not confirmed by another sample. A selection: hits, their analogues and other compounds. The true share with any hit is near 3.6%. No stated cut-off is given here; in the data, active means inhibition above about 50%; inactive means the rest.
SMILES,Pf apPOL inh,mHTT-CaM PPI inh
c1ccc(-c2nc(-c3ccco3)[nH]c2-c2ccccc2)cc1,n,x
CCOc1ccc(N2CC(c3nnc(NC(=O)c4ccccc4)o3)CC2=O)cc1 (configuration not stated),n,82
Oc1c(C(Nc2cccc(Cl)c2)c2ccccn2)ccc2cccnc12 (configuration not stated),n,100
O=c1ccc(-c2noc(-c3ccoc3)n2)c[nH]1,n,n
O=C(Nc1ccncc1)c1ccc(C(=O)Nc2ccncc2)cc1,n,n
O=C(CSc1ccc(-c2ccccn2)nn1)Nc1ccc(F)c(F)c1,n,99
CC(=O)N1CCN(CC(=O)N2N=C(c3ccccc3)CC2c2ccc(F)cc2)CC1 (configuration not stated),n,n
CCOc1cc2c(cc1OCC)C1C(C(=O)Nc3cc(C)ccn3)c3ccccc3C(=O)N1CC2 (configuration not stated),n,51
COc1cnn(-c2ccccc2)c(=O)c1Cl,n,n
Cc1cc(C(F)(F)F)nn1CC(=O)N1CCCC1c1ccc(Cl)cc1 (configuration not stated),n,n
O=C(O)CC(NCc1ccc(Cl)c([N+](=O)[O-])c1)c1cccs1 (configuration not stated),n,n
Cn1ccc2c(N(Cc3ccccc3)Cc3ccccc3)cc3c(c21)C1CCC3O1 (configuration not stated),n,n
O=[N+]([O-])c1ccc(N=Cc2cc3c(cc2[N+](=O)[O-])OCO3)cc1,n,n
O=c1oc2c(Br)c(O)c(Br)cc2s1,n,n
CC1CCCN(c2nc(-c3ccc([N+](=O)[O-])cc3)nc3ccccc23)C1 (configuration not stated),n,60
CC1C(=O)N(Cc2cn(CC3CCCCC3)nn2)CCS(=O)(=O)N1Cc1ccc(-c2ccccc2)cc1 (configuration not stated),n,73
COc1ccc(CCNC(=O)c2ccc(CN3CCOCC3)cc2)cc1,n,n
CNC(=O)c1ccc2c(c1)nnn2Cc1ccc(OC)cc1,n,n
CCN(CC)c1ccc(NC(=O)Cc2ccccc2)cc1,n,n
COc1ccc(NC(=O)c2c(NCc3ccccn3)sc3c2CCCC3)c(OC)c1,n,53
COc1ccc(CCNC(=O)CCN2N=C(c3ccc(C)cc3)CCC2=O)cc1OC,n,87
CCSC1=N/C(=C/c2ccc(N(CC)CC)cc2OC)C(=O)S1,n,84
Oc1c(Br)cc(Br)cc1C=Nc1ccc(F)cc1,x,n
O=C(Nc1ccccc1)N1CCC(n2cnc3c(Cl)cccc3c2=O)CC1,n,n
O=C(Nc1ccc(F)cc1F)C12CC3CC(C1)CC(n1cncn1)(C3)C2,n,n
SMILES,Pf apPOL inh,mHTT-CaM PPI inh
CCNc1ccc(-c2nc(-c3cccc(F)c3)no2)cn1,n,n
CC(C)NC(=O)NC1CCN(C(=O)c2ccc(F)cc2)C1 (configuration not stated),n,n
Cc1ccccc1-n1nc2c(c1NC(=O)c1ccc(Cl)cc1)CSC2,n,71.0
COc1ccc(-c2cc([C@H]3[C@@H]4C=CCC[C@@]4(C)C(=O)N3Cc3ccccc3)ccc2F)cc1,n,n
Cn1c(=O)c(N2CCN(C(=O)c3cc(F)ccc3F)CC2)nc2ccccc21,n,n
CC(Oc1ccc(Cl)cc1Cl)C(=O)Nc1ccncc1 (configuration not stated),n,n
COc1ccc([N+](=O)[O-])c(OC)n1,n,n
COc1ccc(C2C3=C(Nc4ncnn42)c2ccccc2OC3c2ccc(N(C)C)cc2)cc1 (configuration not stated),n,n
CN(C)C=Nc1cc(Cl)c(-n2cccc2)cc1Oc1ccc(Cl)cc1,n,x
Cc1[nH]nc2c1C(c1ccc(-c3ccccc3Cl)o1)C(C#N)=C(N)O2 (configuration not stated),n,50
CCc1ccc(CNC(=O)C2c3cc(OC)c(OC)cc3C(=O)N3CCc4ccccc4C23)cc1 (configuration not stated),n,n
COc1ccc(-c2cn(-c3ccc(C)cc3)c(=O)[nH]2)cc1,n,n
COc1cc(C=C2Oc3c(ccc(OCC(C)=O)c3C)C2=O)cc(OC)c1OC,n,n
CCn1cc(CC(=O)N2CCN(c3ccccc3)CC2)c2cccnc21,n,n
Nc1nonc1-c1noc(-c2ccc(I)cc2)n1,n,n
O=C(Nc1ccc(Cl)cc1)c1csc(-c2ccc(N3CCCC3)nc2)n1,n,n
CCCN(CCC)C(=O)c1ccccc1NC(=O)CCN1C(=O)c2ccccc2C1=O,n,n
Cn1c(C(=O)NCCCN2CCCCC2)cc2c1CCN(Cc1ccccc1)C2,n,93.4
CN(C)CCNC(=O)c1ccc(S(=O)(=O)N2CCCC2)cc1,55,n
O=C(c1cnn2c1NC(c1ccccc1)CC2C(F)(F)F)N1CCCCC1 (configuration not stated),n,n
N#CC1=C(N)N(c2ccc(Cl)cc2)C2=C(C(=O)CCC2)C1c1cc(Br)cs1 (configuration not stated),n,55
O=C1CC(c2ccccc2Cl)CC2=C1C(c1ccc(F)cc1)Nc1ccccc1N2 (configuration not stated),n,57
O=C(O)C(O)Cc1ccc(O)c(O)c1 (configuration not stated),84,x
Cc1nn(-c2ccc(C(=O)N3CCN(c4cccc(Cl)c4)CC3)cc2)c2c1C(=O)CCC2,n,82.6
CCN1Cc2nnn(Cc3ccccc3)c2-c2cc(F)ccc2S1(=O)=O,n,94
Cc1ccc(CCNC(=O)CCS(=O)(=O)Cc2ccccc2Cl)cc1,n,n

# Source: PubChem BioAssay
